# Experiments:
# Settings in all cases: concentration: 1 μM, replicates: in singlicate; n = 1
# NEK11 = tested on: NEK11
# NEK1 = tested on: NEK1
# NEK2 = tested on: NEK2
# NEK3 = tested on: NEK3
# NEK4 = tested on: NEK4
# NEK5 = tested on: NEK5
# NEK6 = tested on: NEK6
# NEK7 = tested on: NEK7
# NEK9 = tested on: NEK9
# NIK = tested on: T1, NIK
# T1 construct: gene MAP3K14
# NIM1 = tested on: T2, NIM1
# T2 construct: gene MGC42105
# NLK = tested on: NLK
# OSR1 = tested on: T3, OSR1
# T3 construct: gene OXSR1
# PAK1 = tested on: PAK1
# PAK2 = tested on: PAK2
# PAK3 = tested on: PAK3
# PAK4 = tested on: PAK4
# PAK6 = tested on: PAK6
# PAK7 = tested on: PAK7
# PCTK1 = tested on: T4, PCTK1
# T4 construct: gene CDK16
# 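Also: KINOMEscan kinase panel screen.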
SMILES,%Inh (NEK11),%Inh (NEK1),%Inh (NEK2),%Inh (NEK3),%Inh (NEK4),%Inh (NEK5),%Inh (NEK6),%Inh (NEK7),%Inh (NEK9),%Inh (NIK),%Inh (NIM1),%Inh (NLK),%Inh (OSR1),%Inh (PAK1),%Inh (PAK2),%Inh (PAK3),%Inh (PAK4),%Inh (PAK6),%Inh (PAK7),%Inh (PCTK1)
Cl.N#CCc1ccc(Nc2nccc(Nc3ccc(Oc4ccccc4)cc3)n2)cc1 [GW639905],0%,0%,5%,0%,16%,24%,0%,0%,0%,0%,14%,0%,11%,0%,10%,47%,0%,0%,0%,0%
CN(c1ccc(NC(=O)Nc2cccc(Cl)c2)cc1)c1ccnc(N)n1.Cl [GW830707],28%,0%,16%,0%,0%,7%,14%,0%,3%,9%,0%,4%,0%,5%,34%,6%,1%,7%,0%,0%
O=C(O)C(F)(F)F.O=c1[nH]ccc2nc(N[C@@H]3CCNC3)nc(Nc3cc(Cl)cc(Cl)c3)c12 [GSK2188764],0%,28%,23%,23%,17%,14%,0%,13%,25%,64%,67%,19%,54%,92.2%,78%,96.9%,96.4%,96%,99.9%,7%
Cc1ccccc1CC(=O)N1CCc2cc(-c3cn(C)c4ncnc(N)c34)ccc21 [GSK2603346],58%,89%,97%,0%,29%,34%,0%,0%,0%,21%,3%,0%,12%,0%,0%,48%,0%,0%,0%,0%
CC(C)NCC(Cc1ccccc1)NC(=O)c1cc(Br)c(-c2ccnc3[nH]ccc23)s1.Cl.Cl (stereo not shown) [GSK1383281],0%,91.9%,13%,16%,0%,68%,0%,0%,0%,0%,0%,22%,1%,11%,0%,75%,18%,47%,47%,1%
CC(C)c1nc(-c2ccc(F)c(NS(=O)(=O)c3c(F)cccc3F)c2)c(-c2ccnc(Nc3ccc(N4CCOCC4)nc3)n2)s1 [GSK1804250],97.6%,16%,31%,3%,10%,1%,7%,8%,85%,9%,0%,96.3%,7%,5%,11%,36%,0%,0%,10%,94.6%
O=C(Nc1n[nH]c2nc(-c3ccccc3)ccc12)C1CC1 [SB-708999],36%,0%,0%,2%,5%,49%,24%,0%,7%,18%,29%,78%,17%,0%,0%,5%,0%,0%,0%,16%
Cl.Cl.NC(CNC(=O)c1cc(Br)c(-c2ccnc3[nH]ccc23)s1)c1ccccc1 (stereo not shown) [GSK1322949],0%,54%,0%,5%,0%,16%,0%,0%,23%,11%,65%,22%,34%,32%,36%,67%,0%,16%,46%,21%
O=C(Nc1n[nH]c2cc(-c3cccs3)ccc12)C1CC1 [SB-731284],18%,0%,0%,20%,39%,0%,0%,0%,0%,14%,12%,0%,16%,0%,0%,43%,0%,0%,7%,48%
NCCC(NC(=O)c1cc(Br)c(-c2ccnc3[nH]ccc23)s1)c1ccccc1.O=C(O)C(F)(F)F.O=C(O)C(F)(F)F (stereo not shown) [GSK1307810],30%,71%,19%,0%,0%,96.3%,3%,0%,4%,49%,7%,3%,10%,19%,56%,76%,74%,62%,86%,1%
Nc1cccc(-c2ccc3c(N)n[nH]c3c2)c1 [GSK2193613],17%,11%,11%,0%,0%,6%,0%,0%,8%,6%,0%,17%,13%,2%,2%,0%,0%,6%,15%,0%
Cc1ccc(-c2ccc3occ(-c4ccc(S(C)=O)cc4)c3c2)nn1 (stereo not shown),0%,0%,0%,30%,0%,0%,0%,0%,0%,0%,0%,1%,0%,6%,4%,0%,1%,0%,0%,0%
COC(=O)Nc1nc2cc(Oc3ccc(NC(=O)Nc4cccc(SC)c4)cc3)ccc2[nH]1.Cl [GW697999],22%,0%,0%,4%,4%,11%,0%,0%,3%,0%,32%,0%,15%,0%,0%,29%,0%,0%,0%,3%
COc1cccc(-c2nc(-c3ccccc3)[nH]c2-c2ccncc2)c1 [SB-610250],26%,100%,0%,11%,16%,1%,4%,0%,4%,0%,40%,89%,0%,23%,32%,16%,0%,0%,0%,5%
Cc1ccc(NC(=O)c2ccnc(N3CCCCC3)c2)cc1-c1ccc(C(=O)NCC2CC2)cc1 [GW775610],0%,0%,0%,4%,0%,0%,0%,8%,20%,15%,8%,15%,0%,0%,0%,15%,17%,0%,0%,73%
Cl.Cl.NCC(NC(=O)c1cc(-c2cccnc2)c(-c2ccnc3[nH]ccc23)s1)c1ccccc1 (stereo not shown) [GSK1323434],15%,13%,1%,18%,24%,13%,4%,0%,11%,35%,36%,19%,17%,4%,6%,39%,0%,28%,65%,0%
N#CC1(c2cccc(C(=O)Nc3cccc(Oc4ccc5nc(NC(=O)C6CC6)sc5n4)c3)c2)CC1,0%,40%,0%,30%,0%,0%,0%,0%,0%,0%,0%,0%,0%,3%,27%,0%,0%,15%,0%,0%

# Reference: publication PMC5540273 (PLoS ONE, 2017)
